Activity calls are given as the source filed them. Calls follow the shape of the full dose curve.
Conditions: Ebola virus entry reporter assay, ratio channel

**Q.** For `CCCCc1oc2ccc(NS(C)(=O)=O)cc2c1C(=O)c1ccc(OCCCN(CCCC)CCCC)cc1`, which AC50 is on record?
**A.** The AC50 was 2.43 µM (active).

**Q.** With `CN(C)CCOc1ccc(/C(=C(/CCCl)c2ccccc2)c2ccccc2)cc1` as the compound, how does the AC50 read?
**A.** Its AC50 is 1.09 µM (active).

**Q.** For `CN1[C@@H]2CC[C@H]1CC(OC(c1ccccc1)c1ccccc1)C2` (some centres undefined), which AC50 is on record?
**A.** The AC50 was 3.85 µM (active).

**Q.** With `CC[C@]1(O)C[C@@H]2CN(CCc3c([nH]c4ccccc34)[C@@](C(=O)OC)(c3cc4c(cc3OC)N(C)[C@H]3[C@@](O)(C(=O)OC)[C@H](OC(C)=O)[C@]5(CC)C=CCN6CC[C@]43[C@@H]65)C2)C1` as the compound, how does the AC50 read?
**A.** Its AC50 is 0.122 µM (active).

**Q.** For `CCC1=C[C@@H]2CN(C1)Cc1c([nH]c3ccccc13)[C@@](C(=O)OC)(c1cc3c(cc1OC)N(C)[C@H]1[C@@](O)(C(=O)OC)[C@H](OC(C)=O)[C@]4(CC)C=CCN5CC[C@]31[C@@H]54)C2`, which AC50 is on record?
**A.** The AC50 was 0.0863 µM (active).

**Q.** For `CC[C@H]1OC(=O)[C@H](C)[C@@H](O[C@H]2C[C@@](C)(OC)[C@@H](O)[C@H](C)O2)[C@H](C)[C@@H](O[C@@H]2O[C@H](C)C[C@H](N(C)C)[C@@H]2O)[C@](C)(O)C[C@@H](C)CN(C)[C@H](C)[C@@H](O)[C@]1(C)O`, which AC50 is on record?
**A.** Its AC50 is 3.06 µM (active).

**Q.** With `CCCSc1ccc2nc(NC(=O)OC)[nH]c2c1` as the compound, how does the AC50 read?
**A.** Its AC50 is 4.32 µM (active).

**Q.** With `COC(=O)Nc1nc2ccc(C(=O)c3ccccc3)cc2[nH]1` as the compound, how does the AC50 read?
**A.** Its AC50 is 3.43 µM (active).

**Q.** With `CCN(CC)CCNC(=O)c1c(C)[nH]c(/C=C2\C(=O)Nc3ccc(F)cc32)c1C` as the compound, how does the AC50 read?
**A.** The AC50 was 1.53 µM (active).

**Q.** With `CCCNCC(O)COc1ccccc1C(=O)CCc1ccccc1` (centres undefined) as the compound, how does the AC50 read?
**A.** Its AC50 is 8.63 µM (active).

**Q.** For `COC1=CC(=O)C[C@@H](C)[C@]12Oc1c(Cl)c(OC)cc(OC)c1C2=O`, which outcome is on record?
**A.** The outcome was “inactive”.

**Q.** For `CN(C)CCCN1c2ccccc2CCc2ccc(Cl)cc21`, which AC50 is on record?
**A.** The AC50 was 5.44 µM (active).

**Q.** Which AC50 does the source give for `C[C@@H]1O[C@@H](O[C@H]2CC[C@@]3(C)[C@H](CC[C@@H]4[C@H]3C[C@@H](O)[C@]3(C)[C@@H](C5=CC(=O)OC5)CC[C@]43O)C2)C[C@H](O)[C@@H]1O[C@H]1C[C@H](O)[C@H](O[C@H]2C[C@H](O)[C@@H](O)[C@@H](C)O2)[C@H](C)O1` (stereo in doubt) here?
**A.** The AC50 was 1.4 µM (active).

**Q.** With `CN1CCN(CCCN2c3ccccc3Sc3ccc(C(F)(F)F)cc32)CC1` as the compound, how does the AC50 read?
**A.** Its AC50 is 2.73 µM (active).

**Q.** For `Cc1nnc(C(C)C)n1C1C[C@H]2CC[C@@H](C1)N2CC[C@H](NC(=O)C1CCC(F)(F)CC1)c1ccccc1` (some centres undefined), which outcome is on record?
**A.** The outcome was “inactive”.

**Q.** Which outcome does the source give for `NCCCC(O)(P(=O)(O)O)P(=O)(O)O` here?
**A.** Its outcome is “inactive”.

**Q.** Which AC50 does the source give for `CC[C@H]1OC(=O)[C@H](C)[C@@H](O[C@H]2C[C@@](C)(OC)[C@@H](O)[C@H](C)O2)C(C)[C@@H](O[C@@H]2O[C@H](C)C[C@H](N(C)C)[C@@H]2O)[C@](C)(OC)C[C@@H](C)C(=O)[C@H](C)[C@@H](O)[C@]1(C)O` (some centres undefined) here?
**A.** Its AC50 is 4.85 µM (active).

**Q.** For `C[C@]12CC[C@@H]3c4ccc(O)cc4C[C@@H](CCCCCCCCCS(=O)CCCC(F)(F)C(F)(F)F)[C@H]3[C@@H]1CC[C@@H]2O` (some centres undefined), which outcome is on record?
**A.** Its outcome is “inactive”.

**Q.** With `CO[C@H]1C[C@@H]2CC[C@@H](C)[C@@](O)(O2)C(=O)C(=O)N2CCCC[C@@H]2C(=O)O[C@H]([C@H](C)C[C@@H]2CC[C@H](OCCO)[C@H](OC)C2)CC(=O)[C@H](C)C=C(C)[C@@H](O)[C@@H](OC)C(=O)[C@H](C)C[C@H](C)C=CC=CC=C1C` as the compound, how does the outcome read?
**A.** The outcome was “inactive”.

**Q.** With `CN1CCC[C@@H]1CCO[C@](C)(c1ccccc1)c1ccc(Cl)cc1` as the compound, how does the AC50 read?
**A.** The AC50 was 1.53 µM (active).

**Q.** Which AC50 does the source give for `COc1cccc2c1C(=O)c1c(O)c3c(c(O)c1C2=O)C[C@@](O)(C(C)=O)C[C@H]3O[C@H]1C[C@H](N)[C@H](O)[C@H](C)O1` here?
**A.** Its AC50 is 2.73 µM (active).

**Q.** With `CC[C@]1(O)C[C@H]2CN(CCc3c([nH]c4ccccc34)[C@@](C(=O)OC)(c3cc4c(cc3OC)N(C=O)[C@H]3[C@@](O)(C(=O)OC)[C@H](OC(C)=O)[C@]5(CC)C=CCN6CC[C@]43[C@@H]65)C2)C1` as the compound, how does the AC50 read?
**A.** Its AC50 is 0.137 µM (active).

**Q.** With `COC(=O)Nc1nc2ccc(C(=O)c3cccs3)cc2[nH]1` as the compound, how does the AC50 read?
**A.** Its AC50 is 0.544 µM (active).

**Q.** Which outcome does the source give for `CO[C@H]1C[C@@H]2CC[C@@H](C)[C@@](O)(O2)C(=O)C(=O)N2CCCC[C@@H]2C(=O)O[C@H]([C@@H](C)C[C@@H]2CC[C@H](O)[C@H](OC)C2)CC(=O)[C@H](C)C=C(C)[C@@H](O)[C@@H](OC)C(=O)[C@H](C)C[C@H](C)C=CC=CC=C1C` here?
**A.** Its outcome is “inactive”.
